Measurements from PubChem BioAssay AID602358 (National Center for Advancing Translational Sciences (NCATS), 2012).
Records with an inconclusive call do not appear. Activity calls are given as the source filed them. Calls follow the shape of the dose curve; as a rule, active = well fitted inhibition curve with a large enough effect; inconclusive = small, poorly fitted or top-dose-only effect; inactive = flat fitted curve, though single readings scatter.

Target: Luciferin 4-monooxygenase (Photinus pyralis) (UniProt P08659)
Sequence (P08659 whole entry, looked up): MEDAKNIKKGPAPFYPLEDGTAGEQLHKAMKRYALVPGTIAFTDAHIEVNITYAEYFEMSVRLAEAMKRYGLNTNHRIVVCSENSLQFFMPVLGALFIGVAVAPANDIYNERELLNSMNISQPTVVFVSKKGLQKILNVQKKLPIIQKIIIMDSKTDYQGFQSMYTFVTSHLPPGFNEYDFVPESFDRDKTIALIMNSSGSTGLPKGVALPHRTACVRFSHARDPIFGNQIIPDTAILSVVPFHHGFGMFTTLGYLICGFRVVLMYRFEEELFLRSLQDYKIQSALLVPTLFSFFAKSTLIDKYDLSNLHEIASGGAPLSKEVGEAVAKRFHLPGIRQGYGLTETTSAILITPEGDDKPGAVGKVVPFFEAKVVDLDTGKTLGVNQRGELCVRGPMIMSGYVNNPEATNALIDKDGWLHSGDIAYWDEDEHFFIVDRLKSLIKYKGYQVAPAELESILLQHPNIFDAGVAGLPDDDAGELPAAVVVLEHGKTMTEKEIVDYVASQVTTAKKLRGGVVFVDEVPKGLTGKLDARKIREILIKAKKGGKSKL
Experiment: FLuc inhibitory activity for the follow-up compounds in a biochemical assay with Km concentrations of substrate and 500microM CoASH
Details: purified FLuc, Km substrates + 500 uM CoASH, luminescence; series mostly up to 57.5 µM
Source text: NCGC Assay Overview: Firefly (Photinus pyralis) luciferase is one of the most commonly used transcriptional reporters. It is considered one of the more dynamically responsive reporters - that is, responsive to changes in reporter transcription - as it requires no post-translational modifications and is enzymatically active directly after protein synthesis (Wood, 1998). With no endogenous expression in mammalian cells and without the requirement of external excitation, it offers very little background signal, thus generally providing excellent signal to background for most assays. Previous profiling work to determine the prevalence of compounds that affect FLuc enzymatic activity (PubChem AID 411) identified that ~3% of the MLSMR library (then at ~72K) inhibited FLuc. […] Of the compounds identified in this profile that inhibited FLuc, 151 compounds were selected for further analysis, in an effort to better understand their mode of inhibiting FLuc. The assay described here was to determine the activity of the compounds in an FLuc assay that contained KM concentrations of substrates and 500uM CoASH.
NCGC Assay Protocol Summary: Reagents: 50mM Tris acetate, pH 7.5; 10mM Mg acetate; 10uM D-luciferin (Sigma #L9504); 10uM ATP; 0.01% Tween-20; 0.05% BSA; 10nM P. pyralis luciferase (Sigma #L9506); 500 uM CoASH Control compounds used were two known firefly luciferase inhibitors (3-(5-(3-chlorophenyl)-1,2,4-oxadiazol-3-yl)benzoic acid and 5-(2-fluorophenyl)-3-phenyl-1,2,4-oxadiazole), and DMSO. Three microliters containing firefly luciferase substrates in buffer (final concentrations: 50mM Tris acetate, pH 7.5, 10mM Mg acetate, 0.01% Tween-20, 0.05% BSA, 10uM D-luciferin, 10uM ATP, and 500 uM CoASH) are dispensed into each well of a Greiner white, solid-bottom 1536-well format plate using a flying reagent dispenser (FRD). These assay plates were then treated with 23nL of compound or DMSO using a Kalypsys pin tool, which allows for delivery of a 12-point intraplate titration of each compound to the assay plate (quantitative HTS), with a final compound concentrations ranging from approximately ~60uM to 0.3nM. One microliter of firefly luciferase in 500mM Tris-acetate buffer was then delivered by FRD to each well for a final enzyme concentration of 10nM. Luciferase activity was then measured using a ViewLux CCD imager (PerkinElmer), with an average exposure time of 2-30 seconds (2X binning, medium/high gain).

| Compound | Potency |
| --- | --- |
| O=C(Nc1ccccc1C(=O)O)c1ccccc1 | 23100 nM (active) |
| Cc1ccc(C(=O)O/N=C(\N)c2ccccn2)c(Cl)c1 | 4.6 nM (active) |
| O=C(O)c1cccc(NC(=O)c2ccc(Cl)c(S(=O)(=O)N3CCCCCC3)c2)c1 | 2910 nM (active) |
| CC(=O)Oc1ccc(C(=O)Nc2ccccc2C(=O)Nc2cccc(C(=O)O)c2)cc1 | 2590 nM (active) |
| O=C(O)c1cccc(NC(=O)c2ccccc2NC(=O)c2ccco2)c1 | 20600 nM (active) |
| COc1ccc2nc(NC(=O)c3cccs3)sc2c1 | 13000 nM (active) |
| Cc1ccc(C(=O)Nc2cccc(C(=O)O)c2)cc1S(=O)(=O)N1CCOCC1 | 20600 nM (active) |
| Nc1ccc2nc(-c3ccccc3)sc2c1 | 58 nM (active) |
| CCc1noc(C)c1C(=O)Nc1nc2ccc(OC)cc2s1 | 13000 nM (active) |
| Nc1ccc2nc(-c3ccc(O)cc3)sc2c1 | 146 nM (active) |
| COc1ccc2nc(NC(=O)c3cnccn3)sc2c1 | 919 nM (active) |
| Cc1ccc2sc(-c3ccc(N)cc3)nc2c1 | 41.1 nM (active) |
| O=C(O)c1ccc(NC(=O)c2cc(S(=O)(=O)N3CCCCC3)c(Cl)cc2Cl)cc1 | inactive |
| COc1ccc2nc(NC(=O)c3ccc(NS(=O)(=O)c4cccs4)cc3)sc2c1 | 2590 nM (active) |
| COc1ccc2nc(NC(=O)c3ccccc3C(=O)O)sc2c1 | 6510 nM (active) |
| COc1ccc2nc(NC(=O)Cc3cccs3)sc2c1 | 5800 nM (active) |
| O=C(O)c1ccc(NC(=O)c2cccc(NC(=O)c3cccs3)c2)cc1 | 5800 nM (active) |
| Cc1ccc(C(=O)Nc2ccc(C(=O)O)cc2)cc1S(=O)(=O)Nc1ccccc1 | inactive |
| Nc1ccc(-c2nc3cc(N)ccc3s2)cc1 | 259 nM (active) |
| COc1ccc2nc(NC(=O)c3ccc4ncsc4c3)sc2c1 | 651 nM (active) |

| Compound | Potency |
| --- | --- |
| O=C(COC(=O)c1ccccc1[N+](=O)[O-])c1ccc2c(c1)OCO2 | 2.3 nM (active) |
| CCn1c(C)nc2cc(-c3nc4n(n3)Cc3ccccc3-4)ccc21 | 14.6 nM (active) |
| O=C(Nc1ccccc1C(=O)O)c1cc(S(=O)(=O)Nc2ccccc2)ccc1Cl | inactive |
| CCOc1ccc2nc(NC(=O)c3ccccn3)sc2c1 | 163 nM (active) |
| Cc1ccc(C(=O)Nc2ccc(C(=O)O)cc2)cc1S(=O)(=O)NCc1ccccc1 | inactive |
| O=C(O)c1cccc(NC(=O)c2cccc(S(=O)(=O)Nc3cccc(F)c3)c2)c1 | inactive |
| CC(=O)Nc1cccc(-c2nc3ccccc3s2)c1C | 13000 nM (active) |
| COc1ccc(NS(=O)(=O)c2cccc(C(=O)Nc3ccccc3C(=O)O)c2)cc1 | inactive |
| CCOc1ccc(C(=O)Nc2ccccc2C(=O)O)cc1 | 410 nM (active) |
| COc1ccc(C(=O)Nc2ccccc2C(=O)N/N=C/c2ccc(O)c(OC)c2)cc1 | 3.7 nM (active) |
| c1ccc2sc(-c3ccc4c(c3)OCO4)nc2c1 | 103 nM (active) |
| O=C(Nc1ccccc1C(=O)O)c1cccc(NC(=O)c2ccccc2Cl)c1 | 14600 nM (active) |
| Cc1ccc(S(=O)(=O)N2CCOCC2)cc1C(=O)Nc1ccccc1C(=O)O | inactive |
| CCOc1ccc2nc(NC(=O)c3ccccc3)sc2c1 | 206 nM (active) |
| CCOc1ccc2nc(NC(=O)c3cccnc3)sc2c1 | 1300 nM (active) |
| O=C(Nc1ccccc1C(=O)O)c1cc(S(=O)(=O)NCc2ccccc2)ccc1Cl | inactive |
| COc1ccc2nc(NC(=O)c3ccc(S(=O)(=O)N4CCCC(C)C4)cc3)sc2c1 (stereo not given) | inactive |
| O=C(Nc1ccccc1C(=O)O)c1cccc(NC(=O)c2ccc(Br)o2)c1 | 10300 nM (active) |
| O=C(O)c1ccccc1NC(=O)c1ccccc1Nc1ccccc1 | 9190 nM (active) |
| Cc1ccc(C(=O)Nc2cccc(C(=O)O)c2)cc1S(=O)(=O)N1CCCCC1 | 3660 nM (active) |
